# Compound activity deposited in PubChem BioAssay by National Center for Advancing Translational Sciences (NCATS).
# A selection: hits, their analogues and other compounds. The true share with any hit is near 18%.
# HepG2 tox: HepG2 cytotoxicity, counter-screen for TGF-b inhibitors | AID 588856 | 410,000 tested, 0.76% active | HepG2 CAGA-GFP viability, ATP luminescence, 18 h | Potency, µM (doses to about 46.1 µM), for the others: at the top dose activity change, negative = cytotoxicity, hits mostly cytotoxic; further: potency means the concentration at half of the fitted maximal effect
#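 CellTiter-Glo luminescence gave cytotoxicity after 18 hours at 37 degrees C. The cells were HepG2 CAGA-GFP in 1% FBS DMEM, stimulated with 500 pg/mL TGF-beta after compound addition. %Activity was normalised to no-cell wells (complete cell-killing) and DMSO (no toxicity), and curves were fitted and classified.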
# TDP1 block: inhibitors of human tyrosyl-DNA phosphodiesterase TDP1 | Q9NUW8 | Potency, µM (titrated, usually from 130 µM), inactives show at the top dose activity change, negative = inhibition, usual class: inhibitors | recombinant TDP1, AlphaScreen DNA substrate cleavage | 350,000 tested, 0.28% active; further: potency means the concentration at half of the fitted maximal effect; on the % scale 0 is the no-effect control and ±100 the full control effect; nearly all actives have a fitted effect of over 40% in size
# Target sequence (Q9NUW8 whole entry, looked up): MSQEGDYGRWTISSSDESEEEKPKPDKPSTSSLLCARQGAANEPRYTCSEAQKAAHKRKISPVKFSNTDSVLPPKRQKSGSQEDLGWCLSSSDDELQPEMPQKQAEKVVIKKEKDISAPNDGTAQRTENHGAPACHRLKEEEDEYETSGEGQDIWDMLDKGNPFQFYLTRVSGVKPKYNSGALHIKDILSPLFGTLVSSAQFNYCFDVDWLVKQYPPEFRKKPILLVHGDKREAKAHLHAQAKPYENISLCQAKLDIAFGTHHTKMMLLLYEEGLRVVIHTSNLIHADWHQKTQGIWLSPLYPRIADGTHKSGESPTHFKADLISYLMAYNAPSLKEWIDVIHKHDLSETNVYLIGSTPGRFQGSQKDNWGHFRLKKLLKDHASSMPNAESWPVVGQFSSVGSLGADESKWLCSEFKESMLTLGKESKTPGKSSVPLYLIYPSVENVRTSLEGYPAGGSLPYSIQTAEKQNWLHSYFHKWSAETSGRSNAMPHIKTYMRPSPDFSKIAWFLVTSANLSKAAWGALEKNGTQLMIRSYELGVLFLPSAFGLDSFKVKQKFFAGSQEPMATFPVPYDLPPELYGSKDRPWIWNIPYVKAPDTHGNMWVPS
#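 Signal: AlphaScreen proximity between streptavidin donor and anti-FITC acceptor beads on intact substrate. Reaction: Tdp1 1 nM, substrate 15 nM final, 5 min RT after 15 min compound preincubation.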
# IL1B secr inh: inflammasome signaling inhibition, IL-1 beta readout | THP-1 LPS/ATP IL-1B secretion, AlphaLISA, 16 h; stronger effect = lower value | activity change, % at 57.5 µM | 360,000 tested, 4.7% active | AID 743279; in the data active means activity change below about -50%; inconclusive means mostly about -30% to -49%; further: on the % scale 0 is the no-effect control and ±100 the full control effect
#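 THP-1 cells pretreated 1 hr with compounds (up to 57.5 uM final), then stimulated with LPS (250 ng/mL final) plus ATP (1.25 mM final); secreted IL-1B measured by AlphaLISA after 16 hr, decreased signal indicating inhibition.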
# DT40 TDP1 CPT: growth inhibition of DT40 Tdp1-/-;hTDP1 cells with camptothecin (screen for TDP1 inhibitors); Potency, µM (series often up to 46.2 µM), inactives show top-dose activity change, negative = growth inhibition, hits mostly inhibitors; chicken DT40 Tdp1-/-;hTDP1 cells + 20 nM CPT, ATP luminescence, 48 h; 420,000 tested, 12% active; further: potency means the concentration at half of the fitted maximal effect; on the % scale 0 is the no-effect control and ±100 the full control effect; nearly all actives have a fitted effect of over 55% in size
#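 Chicken DT40 Tdp1-/- cells complemented with human TDP1, 400 cells/well, exposed to compounds plus 20 nM camptothecin for at least 48 h at 37 C; viability read as ATP content by CellTiter-Glo luminescence.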
# TGFb SMAD3 inh: TGF-b pathway inhibition. HepG2 CAGA-GFP TGF-b/SMAD3 reporter, GFP fluorescence, 18 h; TGF-beta stimulated, 500 pg/mL final. Potency, µM (titrated, usually from 46.1 µM), inactives show at the highest dose activity, negative = inhibition, hits mostly inhibitors. AID 588855. 410,000 tested, 1.2% active; further: potency means the concentration at half of the fitted maximal effect; on the % scale 0 is the no-effect control and ±100 the full control effect; nearly all actives have a fitted effect of over 65% in size
#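 GFP signal (ex488/em500-530) from TGF-beta-stimulated HEPG2 CAGA-GFP cells, 500 pg/mL final, 18 h at 37 degrees C in DMEM plus 1% FBS, normalized to unstimulated and DMSO-stimulated controls.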
# DT40 TDP1 no CPT: qHTS for Inhibitors of human tyrosyl-DNA phosphodiesterase 1 (TDP1): qHTS in cells in absence of CPT. DT40 Tdp1-/- hTDP1 cells, no CPT, ATP luminescence, 48 h. Potency, µM (highest dose often 46.2 µM), inactives show at the top dose activity change, negative = growth inhibition, hits mostly inhibitors. 420,000 tested, 15% active. AID 686978, 2013; further: potency means the concentration at half of the fitted maximal effect; on the % scale 0 is the no-effect control and ±100 the full control effect; nearly all actives have a fitted effect of over 55% in size
#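 Compound effects on proliferation are scored in DT40 Tdp1-/-;hTDP1 cells in the absence of CPT. ATP levels (CellTiter-Glo luminescence) are recorded after a ≥48 hr, 37 °C incubation.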
# * marks the source's active call; other numbers are inactive results; ? = inconclusive; · = no result given; [ ] = another dose, or the depositor's remark. Unless noted, the call rests on the fitted dose curve; in most records, active means well fitted curve in the direction sought with a large enough effect; inconclusive means small, poorly fitted or top-dose-only effect, or another doubt; inactive means no such curve, though single readings can be large; an effect the other way counts as inactive or inconclusive.
SMILES,HepG2 tox,TDP1 block,IL1B secr inh,DT40 TDP1 CPT,TGFb SMAD3 inh,DT40 TDP1 no CPT
CCN1CCN(S(=O)(=O)c2ccc(Cl)c(C(=O)N(CC)Cc3ccccc3)c2)CC1,-2%,1%,-5,?,-10%,?
CCCC(=O)C1=C(c2ccccc2)C(C#N)(C#N)C(C#N)=C1N,-35%,9%,-13,18µM*,20%,15µM*
COC(=O)[C@]12CCCCC=C1N(CCC1=CCCCC1)C(=O)[C@H](CC(=O)NCCc1ccccc1OC)C2,·,·,-52*,16µM*,·,?
Cn1c(Oc2ccc(F)cc2)c(C=O)c2ccccc21,-12%,-4%,-92*,?,-10%,?
COc1cccc(N(CC(=O)NCCSc2ccccn2)S(=O)(=O)c2ccccc2)c1,-21%,3%[0.0935 µM],-59*,-20%,-8%,?
CC(C)Oc1ccc(C(=O)Nc2ccccc2N2CCOCC2)cc1,-3%,3%,3,4%,2%,-15%
COc1ccc(-c2csc(NC(=O)COC(=O)c3ccco3)n2)cc1,-5%,3%,-11,23µM*,-4%,?
CCC(C)(C)C1CCC2(CC1)NC(=O)N(CC(=O)N(C)Cc1ccc3c(c1)OCCO3)C2=O (centres undefined),-16%,2%,-17,?,-4%,21µM*
COc1ccc(S(=O)(=O)N2CCCCCC2)cc1NC(=O)CCNC(=O)c1ccccc1Cl,3%,·,-1,-13%,5%,-27%
CCCCOc1ccc(Cl)cc1Nc1nc(NCCO)nc(N2CCCC2)n1,-4%,·,·,·,?,·
CCS(=O)(=O)N1CCc2cc(C(=O)NCc3ccc(Cl)cc3)ccc21,-15%,9%,·,?,5%,16µM*
Cc1nn(C)c(C)c1N1C(=O)c2cccc3c(Br)ccc(c23)C1=O,-22%,5%,-96*,18µM*,?,21µM*
CC(C)Oc1ccc(CNC(=O)c2cnc3sc(N4CCCC4)nn3c2=O)cc1,4%,1%,·,-23%,2%,-29%
CC1Cc2ccccc2N1C(=O)COC(=O)c1ccc(N(C)C)cc1 (centres undefined),-68%,2%[56.1 µM],-2,?,-7%,?
COc1ccc(Cc2c(C(C)(C)C)nc3ccc(Cl)cn23)c(C)c1,-37%,·,19,?,?,?
Cc1noc(C)c1NC(=O)N(C)C[C@@H]1OCc2cn(nn2)CCCC(=O)N([C@H](C)CO)C[C@H]1C,-27%,·,18,-3%,-4%,1%
Cc1ccc(NS(=O)(=O)c2cc(NC(=O)C(C)Oc3ccccc3)ccc2C)c(C)c1 (centres undefined),2%,0%,-2,?,?,23µM*
Cc1noc(C)c1-c1ccc2ncnc(NCc3cccn3C)c2c1,·,6%,·,·,·,·
CCC(=O)C1CCCN(C(=O)c2ccc(OC3CCN(C(=O)c4cccnc4)CC3)cc2)C1 (centres undefined),2%,·,15,0%,10%,-27%
Cc1cc(N2CCOCC2)c2c(N)cc(C)c(C)c2n1,0%,1%,-2,6%,0%,?
CCc1ccc(OCC(=O)Nc2ccc3[nH]ncc3c2)cc1,-1%,0%,-3,?,?,-7%
Cc1cc2nc(N3CCN(C(=O)c4ccco4)CC3)sc2cc1C,3%,-3%,-14,?,-7%,21µM*
COc1ccc(NC(=O)c2ccco2)cc1NC(=O)c1cc(Br)ccc1Cl,-27%,9%,·,-28%,-22%,21µM*
Cc1ccc(C)c(N2CCN(C(=O)Cn3c(-c4cccs4)cc4ccccc43)CC2)c1,-14%,2%,·,?,?,?
O=C(NCc1ccccc1)C(c1cccc2ccccc12)n1c(=O)c(-c2cc3ccccc3[nH]2)nc2ccccc21 (centres undefined),·,·,55,15µM*,·,?
SMILES,HepG2 tox,TDP1 block,IL1B secr inh,DT40 TDP1 CPT,TGFb SMAD3 inh,DT40 TDP1 no CPT
CCCC[C@H](CC(=O)c1ccccc1)[C@@H](OC(C)=O)C(=O)Oc1c(C(C)C)cccc1C(C)C,-10%,-5%,16,13µM*,?,?
Cc1cccc(CNC(=O)C2CCC(=O)N(C3CCCCCC3)C2)c1 (centres undefined),-3%,2%,0,-21%,-7%,1%
O=C(CCc1nc2ccccc2c(=O)[nH]1)NCCN1C(=O)S/C(=C\c2ccc(Cl)cc2Cl)C1=O,-19%,2%[0.505 µM],17,8.2µM*,25%,4.6µM*
O=C(COC(=O)C(Cc1ccccc1)NC(=O)c1ccc(Cl)cc1)c1ccc(Cl)cc1 (centres undefined),-1%,3%,-7,-16%,-6%,18%
COc1ccc2c(c1)CCc1c(C(=O)NCc3ccc(Cl)cc3)noc1-2,-5%,0%,31,0%,-8%,-12%
CCN(c1ccccc1)S(=O)(=O)c1ccc2ccccc2c1,-53%,·,7,-4%,-2%,-19%
CC(C)C[C@@H](CC(=O)N[C@H](CC(=O)N[C@@H]1CCCC[C@H]1C(=O)N[C@H](CC(=O)N[C@@H](CCC(=O)O)CC(=O)O)CC(C)C)C(C)C)NC(=O)[C@@H]1CNCC[C@H]1N,·,7%,·,·,·,·
O=C(CCl)N(c1ccccc1)C1CCS(=O)(=O)C1 (centres undefined),13µM*,3%,-89*,8.2µM*,?,8.2µM*
O=C(CSc1nnc(-c2ccccc2)n1Cc1ccccc1)NNC(=O)c1ccccc1O,13%,8%,10,16µM*,-8%,26µM*
COCCNC(=O)CSc1ccc(-c2nc3ccccc3[nH]2)cn1,0%,·,48,-14%,-4%,8%
C[C@@H]1CN([C@@H](C)CO)C(=O)CCCn2nncc2CO[C@@H]1CN(C)C(=O)Nc1ccc2c(c1)OCO2,-4%,·,3,-1%,12%,3%
O=C(Cc1cccs1)N/N=C/C(Br)=C/c1ccccc1,-22%,6%,-7,?,-13%,?
S=C(NCCc1ccc(Cl)cc1)Nc1ccc(Cl)cc1Cl,-115%,-2%,-79*,?,?,?
COc1ccc(NC(=O)c2cc(Br)ccc2Cl)c([N+](=O)[O-])c1,-2%,5%,-4,1%,-11%,-15%
CCOC(=O)c1c(NC(=O)CN2CCN(C)CC2)sc(C(=O)Nc2ccccc2)c1C,-46%,5%,-162*,?,0%,?
CC(C)(C)c1ccc(/C=C2\Oc3cc(O)ccc3C2=O)cc1,-23%,·,-74*,21µM*,-18%,?
O=C(Cc1ccc(OCCCCc2ccccc2)cc1)NO,-18%,·,·,?,4%,?
